ATXN viability: cell viability loss in ATXN counter-screen; S2 cells (HEK-293 line with an ATXN2-luciferase reporter) viability, CellTiter-Fluor protease fluorescence, 24 h; 0.49% of 400,000 active; Potency, µM (titrated, usually from 56.7 µM), hits mostly cytotoxic; also: nearly all actives have a fitted effect of over 40% in size
KB-3-1 cytotox: KB-3-1 parental cell cytotoxicity | Potency, µM (top dose mostly 46.1 µM), most hits filed as cytotoxic | 1.4% of 400,000 active | KB-3-1 viability, CellTiter-Glo ATP luminescence, 72 h | AID 1347075; also: % is scaled to controls: 0 for no effect and ±100 for the full control effect; nearly all actives have a fitted effect of over 60% in size
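Using CellTiter-Glo luminescence, growth of non-resistant KB-3-1 adenocarcinoma cells is assessed 72 h after pin-tool compound addition at 37 °C. Normalized responses across the concentration series yield fitted curves.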
HepG2 viability: counter-screen for TGF-b inhibitors: cytotoxicity in HepG2 cells. AID 588856. 0.76% of 410,000 active. HepG2 CAGA-GFP viability, ATP luminescence, 18 h. Potency, µM (doses to about 46.1 µM), inactives show at the highest dose activity change, negative = cytotoxicity, actives largely listed as cytotoxic
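CellTiter-Glo luminescence gave cytotoxicity after 18 hours at 37 degrees C. The cells were HepG2 CAGA-GFP in 1% FBS DMEM, stimulated with 500 pg/mL TGF-beta after compound addition. %Activity was normalised to no-cell wells (complete cell-killing) and DMSO (no toxicity), and curves were fitted and classified.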
TGFb inhibitor: inhibitors of TGF-b signaling; HepG2 CAGA-GFP TGF-b/SMAD3 reporter, GFP fluorescence, 18 h; TGF-beta stimulated, 500 pg/mL final; Potency, µM (top dose mostly 46.1 µM), for the others: top-dose activity, negative = inhibition, hits mostly inhibitors; 1.2% of 410,000 active; AID 588855; also: % is scaled to controls: 0 for no effect and ±100 for the full control effect; nearly all actives have a fitted effect of over 65% in size
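GFP signal (ex488/em500-530) from TGF-beta-stimulated HEPG2 CAGA-GFP cells, 500 pg/mL final, 18 h at 37 degrees C in DMEM plus 1% FBS, normalized to unstimulated and DMSO-stimulated controls.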
ATXN2 expr inh: inhibitors of ATXN2 expression; HEK-293 ATXN2-luciferase reporter, luminescence, 24 h; 0.72% of 360,000 active; Potency, µM (top dose mostly 57 µM), for inactives: top-dose activity change, negative = inhibition, actives largely listed as inhibitors; also: % is scaled to controls: 0 for no effect and ±100 for the full control effect; nearly all actives have a fitted effect of over 55% in size
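qHTS (up to 57 uM final) was run with 24 h compound exposure of reporter cells at 37 °C. Each well was multiplexed: SteadyGlo luminescence measured ATXN2-luciferase expression after a fluorogenic Gly-Phe-AFC viability readout (25 uM final).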
KB-V1 cytotox: KB-V1 MDR subline cytotoxicity; Potency, µM (series often up to 46.1 µM), most hits filed as cytotoxic; KB-V1 MDR cells viability, CellTiter-Glo, 72 h; AID 1347076; 3.4% of 400,000 active; also: % is scaled to controls: 0 for no effect and ±100 for the full control effect; nearly all actives have a fitted effect of over 60% in size
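In this primary screen, KB-V1 cells overexpressing P-gp are incubated with library compounds (lowest to highest concentration) for 72 h at 37 degrees C before a luminescent ATP viability read.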
Starred values were filed as active, the others as inactive; i = inactive; ? = inconclusive; / = no result given. Most compounds without a hit are left out; they make up all but 5.9% or so of the library. Calls follow the shape of the dose curve; as a rule, active = well fitted curve in the direction sought with a large enough effect; inconclusive = small, poorly fitted or top-dose-only effect, or another doubt; inactive = no such curve, though single readings can be large; an effect the other way counts as inactive or inconclusive. Potency is read from the fitted curve at half-maximal effect.

SMILES	ATXN viability	KB-3-1 cytotox	HepG2 viability	TGFb inhibitor	ATXN2 expr inh	KB-V1 cytotox
COc1ccccc1CN(Cc1nc2ccccc2c(=O)[nH]1)S(=O)(=O)c1ccc2ccccc2c1	?	i	-23%	?	?	13µM*
CCCCCc1ccc(OCCC[n+]2ccccc2)c(CCCCC)c1	?	12µM*	-114%	?	?	i
O=C(c1ccc2c(c1)N(Cc1ccc(Cl)cc1)C(=O)c1ccccc1S2(=O)=O)N1CCOCC1	i	i	1%	-1%	8%	i
COc1ccc(Cl)c(N2CCN(CCCNC(=O)Nc3ccc(C)cc3)CC2)c1	i	23µM*	-50%	?	-28%	i
NC(=O)c1ccc(NC(=O)CSc2nnc(C3CC3)n2C2CC2)cc1	i	i	19%	9%	2%	i
CCC1(C2CCN(Cc3ccccc3Cl)CC2)NC(=O)N(CC2COc3ccccc3O2)C1=O (stereo not given)	i	/	/	/	/	/
CCOC(=O)c1cccc(NC(=O)Nc2ccc(OCC)cc2)c1	?	i	-38%	-29%	/	?
CCc1c(C)nc(Nc2nc(C)c3ccc(OC)cc3n2)[nH]c1=O	i	i	12%	3%	4%	i
COCCNC(=O)CCCn1c(SCc2ccccc2Cl)nc2c(sc3ccccc32)c1=O	i	i	70%	88%	-12%	i
Cc1ccc(S(=O)(=O)NCC(=O)N(c2ccccc2)C(C(=O)NCc2ccccc2)c2ccco2)cc1 (stereo not given)	i	i	-5%	?	-14%	2.3µM*
Cc1c(C(=O)NCc2ccc(F)cc2)sc(=O)n1Cc1ccc(Cl)c(Cl)c1	i	?	-24%	?	?	16µM*
COCCNC(=O)C1(C)CCN(C(=O)c2nc(C)oc2C)C1 (stereo not given)	i	i	7%	22%	8%	i
CCN(CC)CCC(=O)N1C/C(=C/c2ccccc2)C(=O)/C(=C\c2ccccc2)C1	13µM*	i	-104%	2.8µM*	24µM*	?
COc1ccc(-c2cnnc(N/N=C/c3ccc(-c4ccc([N+](=O)[O-])cc4)o3)n2)cc1	?	4.6µM*	1%	-14%	?	18µM*
CCOC(=O)c1ccccc1NC(=O)N1CCCN(S(=O)(=O)c2ccc3c(ccn3CC)c2)CC1	?	?	-25%	-1%	-4%	15µM*
CCOC(=O)C1CCN(Cc2nc3ccccc3c(=O)n2-c2ccc(F)cc2)CC1	i	i	0%	-1%	-6%	4.1µM*
O=C(c1ccc(N2CCCC2)c([N+](=O)[O-])c1)N1CCc2ccccc2C1	?	?	0%	-21%	-17%	2.6µM*
O=C1CCN(S(=O)(=O)c2ccccc2)C2CCCCC12 (stereo not given)	i	i	16%	?	13%	?
C=CCOc1c(Br)cc(/C=C2\SC(=Nc3ccccc3)NC2=O)cc1OC	?	i	16µM*	?	/	i
Cc1cc(-c2nc3cc(F)ccc3s2)ccc1N	i	?	-18%	?	-7%	18µM*
CCc1nc2c(OCc3cccc(OC)c3)cccn2c1N(C)C(=O)c1ccc(OC)cc1	i	i	-12%	8%	3%	i
Cc1cnc(-n2ncc(C(=O)N(CCO)C(C)C)c2-c2cccs2)nc1-c1ccc(F)cc1	i	/	/	/	/	/
Cc1ccc(S(=O)(=O)NCCC(c2ccccc2)c2ccco2)cc1 (stereo not given)	i	i	-46%	?	-1%	23µM*
CCCCCCCC(=O)N/N=C(\C)c1ccc(O)cc1O	?	?	-18%	-22%	0%	i
COc1ccc(C(C)=O)cc1CSc1nc(Nc2ccc(F)c(F)c2)c2ccccc2n1	/	/	-6%	0%	/	/
C=C1C(=O)C=C[C@]2(C)C[C@@H]3OC(=O)[C@](C)(O)[C@H]3C[C@@H]12	?	?	-70%	?	10µM*	?
COC(=O)c1ccc(Cn2nnc3sc4c(c3c2=O)CCC(C)C4)cc1 (stereo not given)	i	i	2%	6%	49%	i
CCc1n[nH]c(=S)n1/N=C/c1cccc2ccccc12	i	6.5µM*	3%	-10%	4%	5.8µM*
